Compound activity as filed in PubChem BioAssay.
In the library only some 0.44% were active in any assay of this set; here they are far more common.
RmlC RmlD mix – RmlC/RmlD inhibition, mixture screen; RmlC/RmlD coupled enzyme inhibition, 384-well mixture HTS; inhibition, % at 5.5 µM; 110,000 compounds, 0.39% hits; in the data active = inhibition above about 30%, passing the limit was not always enough
YopH inh – blocks Yersinia enterocolitica YopH tyrosine phosphatase; fluorescence Ex485/Em525; inhibition, % (no concentration beside the values); 140,000 compounds, 0.16% hits; in the data active = inhibition above about 50%
Numbers without * were called inactive; · = not tested or not shown; + = active, no number.

SMILES | RmlC RmlD mix | YopH inh
COC(=O)[C@H](C)NC(=O)Nc1cc(OC)ccc1OC | -9 | -1
CCN(CC)c1ccc(N=Cc2ccc(N(CC)CC)cc2O)cc1 | 5 | -17
Cc1cc2nc3c(=O)n(C4CCCCC4)c(=O)[nH]c3nc2cc1N | · | -12
CC(O)C(O)C(O)C(O)/C=N/NC(=O)c1ccccc1 (stereo not given) | · | -11
C#CCn1cc(C=C2C(=O)c3ccccc3C2=O)c2ccccc21 | · | 51*
COc1ccccc1CN1C(=O)c2ccncc2C1=O | -7 | -4
Cc1ccc(OCc2ccc(C(=O)O)o2)c([N+](=O)[O-])c1 | · | -40
CCN(CC)c1ccc(/C=N/NC(=O)OC)c(O)c1 | 17 | 2
COc1cccc(-n2nnnc2SCC(=O)c2ccc(NC(C)=O)cc2)c1 | 23 | -46
CN1CCN(NC(=O)c2ccc(F)cc2)CC1 | · | -7
CCOc1ccccc1NC(=O)N1CCC(C(=O)c2ccc(F)cc2)CC1 | -6 | -18
CCOC(=O)c1cc2c(nc1N)CC(C)(CC)OC2 (stereo not given) | 2 | -3
CCC(NC(=O)OC(C)(C)C)C(=O)Oc1ccc2c3c(c(=O)oc2c1)CCC3 (stereo not given) | + | -35
Cc1cc(C)c[n+](C(C)C(=O)c2ccc(-c3ccccc3)cc2)c1 (stereo not given) | · | -23
Cn1c(=O)c2c(ncn2CC(=O)OCC(=O)Nc2cc(Cl)ccc2Cl)n(C)c1=O | · | -15
COc1ccc(-c2nnc(N(C)C(=O)c3ccno3)s2)cc1 | 22 | -19
Cc1ccc2nc3c(cc(C(=O)NCCCn4ccnc4)n3C)c(=O)n2c1 | 62* | -57
Cc1cccc2c(CC(=O)Nc3ccccc3)noc12 | · | -28
Cc1cc(C)n(-c2ccc(C)c(Cl)c2)n1 | · | -31
O=c1c(Cl)c(NCc2ccccc2Cl)cnn1C12CC3CC(CC(C3)C1)C2 | · | -29
N#Cc1nc(-c2cccs2)oc1N1CCOCC1 | -8 | -4
COc1ccc(CN2C(=O)c3ccccc3C(/C=N/OCc3ccc(Cl)cc3)C2=O)cc1 (stereo not given) | -34 | -6
C[C@]12CCC[C@H](O1)c1c(cc3c(c1O)C(=O)c1c(O)cc(O)cc1C3=O)O2 | -18 | ·
CC(C(=O)N1CCCc2c1c(=O)oc1ccc(O)cc21)N1CCc2ccccc2C1 (stereo not given) | 9 | 53*
Oc1ccc2ccccc2c1C=NC12CN3CCN(CN(C3)C1)C2 | -17 | 82*
SMILES | RmlC RmlD mix | YopH inh
O=C(NCC1CC1)c1cc(-c2ccccc2)nn1CC1CC(c2cccnc2)=NO1 (stereo not given) | -11 | ·
CCN(CC)c1ccc(C=Nc2cc(C)cc(C)c2)c(O)c1 | · | -28
Cc1cc(C(=O)NCCCn2ccnc2)cs1 | -11 | -1
O=C(O)C1OC(Oc2cc3oc(-c4ccccc4)cc(=O)c3c(O)c2O)C(O)C(O)C1O (stereo not given) | -12 | 53*
Cc1ccc2nc3c(cc(C(=O)NCC4CCCO4)n3C)c(=O)n2c1 (stereo not given) | 103* | -24
O=C(c1ccc(Cl)cc1)[C@@H]1[C@@H]2C(=O)N(c3ccc(Cl)cc3)C(=O)[C@@H]2C2c3ccccc3C=NN21 (stereo not given in full) | · | -14
O=S(=O)(c1ccccc1)c1nc(-c2cccs2)oc1NCC1CCCO1 (stereo not given) | -16 | -39
CN(C(=O)c1ccncc1)c1nnc(-c2cccnc2)s1 | · | 5
COc1ccc(/C=N/NC(=O)C(C)n2cnc3ccccc3c2=O)cc1OC (stereo not given) | · | 67*
C=C(C)CNC(=S)N1CCNC(=O)C1CC(=O)OC (stereo not given) | · | -38
CCN(CC)c1ccc(/C=N/Nc2cccc(C)c2)c(O)c1 | · | 58*
Cc1ccc(C(=O)N2C(=S)C(c3ccc(F)cc3)=NC23CCN(C)CC3)cc1 | · | 77*
COc1ccc(/C=N/NC(=O)CCn2cnc(-c3ccccc3)c2-c2ccccc2)cc1OC | · | -5
Cc1cccc(N2CCN(C(=O)c3cc(C)oc3C)CC2C)c1 (stereo not given) | · | 7
O=C(O)c1cc(-c2ccccc2)nc2ccccc12 | 4 | -27
CCN1CC(CCN2CCOCC2)C(c2ccccc2)(c2ccccc2)C1=O (stereo not given) | -10 | ·
CN(CC(=O)N1CCCc2c1c(=O)oc1ccc(O)cc21)Cc1ccccc1 | 2 | 51*
O=c1[nH]c(Nc2ccccc2Cl)cc2ccccc12 | -2 | ·
CCN1CCc2c(sc(N)c2C#N)C1 | 8 | -18
CCN(CC)c1ccc(/C=N/Nc2ccccc2)c(O)c1 | 39 | 51*
COc1ccccc1NC(=O)N1CCC(C(=O)c2ccc(F)cc2)CC1 | -11 | 56*
COc1ccccc1-c1c(C)nn2c(N3CCCCCC3)cc(C)nc12 | -2 | 81*
